Only some compounds are listed: those with a hit (about 4.7% of all), similar ones and a draw of the others.
PfHsp90 set2: inhibits growth of yeast expressing Plasmodium falciparum Hsp90. S. cerevisiae expressing PfHsp90, BacTiter-Glo ATP, 48 h; yeast lacking PDR1 and PDR3 efflux regulators. inhibition, % at 9.4 µM. actives 0.32% (n = 310,000). AID 504621;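 active means every replicate shows inhibition above about 80%, whatever the replicate mean, limit read from the data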;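 further: 0% = DMSO neutral controls and 100% = 20 µM radicicol positive controls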
SKKanGAS inh: SKKanGAS growth inhibition. actives 1.3% (n = 300,000). inhibition, % at 7.5 µM. S. pyogenes SKKanGAS, kanamycin growth, BacTiter-Glo, 6 h;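 active means mean replicate score, as percent of positive control median, at least 50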;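 further: strain carries kanamycin resistance gene driven by streptokinase promoter and grows in 40 µg/ml kanamycin; loss of luminescence reflects streptokinase promoter inhibition or plain growth inhibition; 0% = median of DMSO wells and 100% = positive control at its reference dose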
tim23-1 inh: growth inhibitors of tim23-1 mutant yeast | S. cerevisiae tim23-1 growth, BacTiter-Glo luminescence, 24 h | inhibition, % at 20 µM | actives 1.3% (n = 330,000) | AID 463212;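 active means growth inhibition of the mutant yeast at or above 50%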;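 further: temperature-sensitive mutant grown at 25 °C; plate controls were DMSO-treated mutant yeast for no effect and medium wells lacking yeast for full effect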
tim10-1 inh: growth inhibitors of tim10-1 mutant yeast. S. cerevisiae tim10-1 ts strain growth, BacTiter-Glo, 24 h. inhibition, % at 20 µM. actives 2.2% (n = 330,000). AID 463190;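 active means inhibition of at least 40%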;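 further: mutant grown at 25 °C; 0% = DMSO wells with yeast and 100% = wells holding no yeast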
EBI2 antag: antagonists of human EBI2 receptor | P32249 | EBI2 beta-arrestin recruitment, luminescence, 7a,25-OHC stimulated | inhibition, % at 5 µM | actives 0.81% (n = 360,000) | AID 651636; in the data active means inhibition above about 38%;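 further: enzyme fragment complementation signal reports receptor beta-arrestin coupling in cells; 0% = agonist plus DMSO wells and 100% = wells without agonist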
Target sequence (P32249 whole entry, looked up, the tested form may be a part): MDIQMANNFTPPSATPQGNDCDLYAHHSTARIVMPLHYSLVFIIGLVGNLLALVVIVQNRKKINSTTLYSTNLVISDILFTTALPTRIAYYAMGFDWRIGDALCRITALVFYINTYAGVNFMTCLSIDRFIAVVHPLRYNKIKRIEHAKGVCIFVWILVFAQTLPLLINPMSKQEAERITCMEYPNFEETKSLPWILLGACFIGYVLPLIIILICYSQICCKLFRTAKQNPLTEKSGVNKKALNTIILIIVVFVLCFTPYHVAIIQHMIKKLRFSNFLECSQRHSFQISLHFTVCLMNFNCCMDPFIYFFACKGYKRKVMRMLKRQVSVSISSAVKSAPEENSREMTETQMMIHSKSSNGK
TIM10 inh: TIM10 yeast growth inhibition. inhibition, % at 10 µM. S. cerevisiae TIM10 strain growth, BacTiter-Glo luminescence, 24 h. actives 1.4% (n = 330,000);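 active means inhibition of 40% or more at the single tested concentration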;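 further: wild-type TIM10 isogenic control strain grown at permissive 25 °C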
* = called active by the depositor; x = no result shown.

SMILES | PfHsp90 set2 | SKKanGAS inh | tim23-1 inh | tim10-1 inh | EBI2 antag | TIM10 inh
Cc1[nH]n(-c2ccccc2)c(=O)c1/C=N/NC(=O)c1ccc(O)cc1O | -26.8 | 102.2* | -1.0 | -6.6 | 13.3 | -44.2
Cc1cc(C)c2nc(NNC(=O)c3ccc(S(=O)(=O)N4CCc5ccccc5C4)cc3)sc2c1 | 45.3 | 77.6* | 7.8 | -27.2 | -2.3 | -23.3
Cc1nc(NC(=O)c2ccc(Cl)cc2)sc1-c1csc(Nc2cccc(F)c2)n1 | x | 73.4* | x | x | x | x
O=C1c2ccccc2C(=O)N1CCc1ccccn1 | 22.7 | -5.5 | -10.7 | 4.0 | -3.8 | -0.8
COc1ccc(C)cc1NC(=O)c1cc(S(=O)(=O)N2CCCCC2)ccc1N1CCOCC1 | 10.4 | x | 25.4 | 20.3 | 7.6 | 14.6
O=C1NC(=O)C(c2ccccc2)(C2CCCC2)N1 (stereo not drawn) | 4.2 | x | x | x | -0.1 | x
O=C(CCN1C(=O)/C(=C/c2ccccc2Cl)SC1=S)NNC(=O)c1ccccc1O | -23.9 | 60.3* | -5.1 | 3.5 | -2.1 | 5.3
Cc1cccn2c(Nc3ccccc3)c(-c3ccccn3)nc12 | -25.7 | 68.0* | -36.8 | -7.8 | -3.9 | 4.1
Cc1ccc(N(CCC#N)C(=O)COC(=O)c2ccccn2)cc1 | -1.4 | 23.4 | -13.7 | -6.8 | 10.1 | -1.8
Cc1ccc(N=Cc2cccc(O)c2O)c(C)c1 | -46.6 | 57.2* | 41.6 | 36.0 | 5.7 | 28.0
CCC(C)Sc1ccc(-c2nc3ccc(C)cn3c2NCc2ccccc2)cc1OC (stereo not drawn) | -14.1 | 53.2* | 49.6 | 36.1 | 69.4* | 37.2
Cc1cc2occ(CC(=O)N(C)CC(=O)Nc3ccccc3Cl)c2cc1C | -17.7 | -15.7 | 29.7 | 13.1 | -1.1 | 0.0
CN(C(=O)CSc1nnc(-c2cccnc2)o1)C1CCCCC1 | -28.8 | x | 6.3 | -1.4 | 2.3 | 1.5
CCCOCc1ccc(O)c2ncccc12 | -7.8 | 82.1* | 20.1 | 5.6 | 45.6* | 6.8
CC(=O)NC(Nc1c(C)n(C)n(-c2ccccc2)c1=O)C(Cl)(Cl)Cl (stereo not drawn) | -31.6 | 0.8 | -1.9 | -2.5 | 0.0 | -6.7
Cc1cc2nc(/N=C(\N)NC(=O)C(C)C)nc(C)c2cc1C | -4.9 | 52.8* | 20.6 | 14.8 | -12.1 | 32.9
Cc1c(-n2cc(C(=O)O)c(=O)c3cc(F)c(N4CCCC(O)C4)c(F)c32)c(=O)n(-c2ccccc2)n1C (stereo not drawn) | 9.8 | -2.2 | 9.0 | 5.6 | -11.0 | -0.3
CCc1cc(-c2n[nH]c(C)c2Oc2ccc(C(C)C)cc2)c(O)cc1O | x | 109.3* | -87.6 | 5.8 | 4.5 | 17.6
COc1ccc(-c2n[nH]c(C)c2-c2ccc(Cl)cc2)c(O)c1 | -16.6 | 68.3* | 36.3 | 30.5 | 24.0 | -0.9
Cc1ccc(S(=O)(=O)N(C)/N=C2/C(=O)N(CC(=O)O)c3ccccc32)cc1 | -11.5 | -1.1 | 6.5 | 8.4 | -0.9 | 0.9
O=C(O)CSc1c(-c2ccccc2)c2cc(Cl)ccc2[nH]c1=O | -31.9 | -6.8 | 16.9 | -8.4 | 2.3 | 0.1
Cc1cnc(C(=O)Nc2cc(F)ccc2C)cn1 | 9.7 | 13.5 | 2.1 | 6.9 | -24.1 | 9.2
O=[N+]([O-])c1ccc(O)c(/C=N/Nc2ncnc3c2cnn3-c2ccccc2)c1 | 5.5 | 87.9* | 17.9 | 12.0 | 0.0 | 11.1
COc1ccc(Oc2nc(-c3ccccn3)ncc2OC)cc1 | 3.8 | 53.8* | -24.1 | 17.6 | -6.6 | -13.2
C=CCNC(=O)c1ccc(Cn2cc(C(F)(F)F)ccc2=O)cc1 | -6.8 | -1.0 | 7.0 | 0.8 | -4.6 | 4.8
SMILES | PfHsp90 set2 | SKKanGAS inh | tim23-1 inh | tim10-1 inh | EBI2 antag | TIM10 inh
CCOC(=O)c1ccc(N=c2sc(C(=O)OC)cc(=O)n2Cc2ccco2)cc1 | -0.5 | -1.5 | 11.4 | 8.6 | 58.2* | -5.1
C/C(=C\c1ccccc1)C(=O)Nc1cc(C)on1 | 4.0 | -8.3 | 13.3 | 6.0 | -5.6 | 1.9
CCOc1ccccc1NC(=O)c1ccc2nc[nH]c2c1 | 5.6 | -1.3 | -2.0 | -12.1 | -15.2 | -6.0
Cc1ccc2nc(/N=C(\N)NC(=O)NC3CCCCC3)nc(C)c2c1 | 11.0 | 52.9* | 22.3 | -10.3 | 24.0 | 11.8
O=C(CNc1cccc2ccccc12)N/N=C/c1ccc[nH]1 | 13.7 | 49.7* | -5.1 | -13.2 | 6.5 | 7.2
Cc1ccc(C2=NC(C)(C)N=C2SCC(=O)Nc2ccc(Cl)cc2)cc1 | 134.0* | 3.0 | 19.9 | 39.4 | 27.0 | 23.2
CS(=O)(=O)c1[nH]nc(-c2cccc(Cl)c2)c1C#N | 1.5 | 1.9 | 10.1 | -10.6 | -0.7 | 8.0
Cc1ccc(CN2CC(N3CCN(C)CC3)CS2(=O)=O)cc1 (stereo not drawn) | x | x | x | x | -0.3 | x
S=c1[nH]nc(-c2cc3c(s2)-c2ccccc2CC3)o1 | -90.8 | 73.3* | 33.6 | 22.8 | -4.8 | 6.1
Cc1cccc(C(=O)NC(C(=O)Nc2nc(-c3ccccn3)cs2)C(C)C)c1 (stereo not drawn) | 6.1 | 91.4* | 17.4 | 17.7 | -20.6 | 5.9
Cc1cc(C)c2c(N=NN3CCOCC3)[nH]nc2n1 | 101.9* | 3.9 | 4.9 | 8.9 | -14.8 | 3.3
O=C(c1cc2ccccc2o1)N1CCOCC1 | 1.9 | -4.4 | -20.8 | -27.6 | -1.7 | -2.1
COCCN(Cc1cc2cc3c(cc2nc1Cl)OCO3)C(=O)c1ccc(C)cc1 | x | -3.3 | 21.1 | 17.5 | -9.2 | 7.3
Cc1ccc(NC2=CC(=O)C(=O)c3ccccc32)c(C)c1 | -14.2 | x | -7.1 | 9.8 | -16.1 | 22.4
Cc1ccc2[nH]c(O)c(N=NC(=O)c3ccc(NS(=O)(=O)c4cccs4)cc3)c2c1 | 3.6 | 76.1* | 4.4 | 13.5 | 10.4 | 4.2
O=C(Nc1ccc(N2CCCC(O)C2)cc1)c1snc2c(=O)[nH]cnc12 (stereo not drawn) | 19.5 | 29.8 | -7.2 | 0.7 | -1.2 | -5.5
COc1cccc(/C=N/NC(=O)c2cc(-c3cccn3C)n[nH]2)c1 | -5.7 | 3.6 | 12.7 | -5.5 | 4.8 | -3.7
CCc1nc(N)nc(N)c1-c1ccc(Cl)cc1 | -5.2 | 69.9* | -1.8 | 11.6 | -4.5 | 4.4
CC(C)(C)c1ccc2c(c1)OC(C(=O)N/N=C/c1ccc([N+](=O)[O-])o1)CO2 (stereo not drawn) | x | 66.3* | 27.9 | -49.0 | 24.7 | 5.7
Cc1cc(/C=C(\C#N)C(=O)NCc2ccco2)c(C)n1-c1cccnc1 | 20.3 | 6.0 | 16.6 | 3.6 | -7.6 | 3.9
COc1ccccc1-c1cn[nH]c1-c1ccc(OCc2ccc(F)cc2)cc1O | -3.3 | 51.2* | 30.1 | 11.0 | 4.0 | 21.4

High-throughput results: PubChem BioAssay, several laboratories
